Source: PubChem BioAssay (EPA / NIEHS)
Results filed as inconclusive are left out. Activity calls are given as the source filed them. The calls were made as follows: active = hit-call score of the fitted dose curve at least 0.9, where 1 is the maximum; inconclusive = response in the unintended direction; inactive = score below 0.9.

What follows are molecules tested against human Norepinephrine Transporter (NET), SLC6A2 (gene 6530) (UniProt P23975) (assay: NVS_TR_hNET: NovaScreen (NVS) Transporter Assay for human Norepinephrine Transporter (NET) (AID 2283377);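 also: cell-free membrane protein extracted from CHO cells expressing human NET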;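 as to AC50: displacement of radioligand from human NET seen as loss of scintillation signal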).
Sequence of human Norepinephrine Transporter (NET), SLC6A2 (gene 6530) (P23975 whole entry, looked up): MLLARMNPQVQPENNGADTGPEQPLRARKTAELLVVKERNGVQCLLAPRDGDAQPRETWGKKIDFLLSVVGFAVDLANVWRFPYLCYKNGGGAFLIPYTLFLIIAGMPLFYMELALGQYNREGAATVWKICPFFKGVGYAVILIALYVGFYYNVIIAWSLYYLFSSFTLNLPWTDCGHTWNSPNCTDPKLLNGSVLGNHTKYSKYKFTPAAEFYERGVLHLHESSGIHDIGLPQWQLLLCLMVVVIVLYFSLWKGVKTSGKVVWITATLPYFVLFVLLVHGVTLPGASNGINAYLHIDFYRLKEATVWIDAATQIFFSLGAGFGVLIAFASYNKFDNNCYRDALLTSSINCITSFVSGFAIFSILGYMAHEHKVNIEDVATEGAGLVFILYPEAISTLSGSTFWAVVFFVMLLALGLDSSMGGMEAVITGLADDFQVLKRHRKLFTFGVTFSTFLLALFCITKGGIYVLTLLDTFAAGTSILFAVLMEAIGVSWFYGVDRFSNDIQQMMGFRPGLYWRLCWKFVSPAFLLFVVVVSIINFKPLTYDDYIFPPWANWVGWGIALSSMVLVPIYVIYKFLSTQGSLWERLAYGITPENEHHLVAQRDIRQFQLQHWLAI
Outline: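 In this cell-free binding screen, chemicals at 25 uM (duplicate) compete with a radioligand for CHO-derived human NET over 1 hour, with filter-based radiodetection.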
With `c1ccc(-c2ccccc2)cc1` the outcome was “inactive”. In the case of `Oc1ccc(C(c2ccc(O)cc2)(C(F)(F)F)C(F)(F)F)cc1`, the AC50 is reported as 16.1 µM (active). With `O=C(O)C(F)(F)C(F)(F)C(F)(F)C(F)(F)C(F)(F)C(F)(F)C(F)(F)C(F)(F)C(F)(F)F` the AC50 was 25 µM (active). In the case of `CCOC(=O)C(O)(c1ccc(Cl)cc1)c1ccc(Cl)cc1`, the AC50 is reported as 15.5 µM (active). For `Nc1ccc(-c2ccc(N)cc2)cc1`, the AC50 was 11.8 µM (active). For `Cc1ccc(O)c(C)c1`, the AC50 was 11.5 µM (active). For `CC(C)(c1ccccc1)c1ccc(O)cc1`, the AC50 was 15.5 µM (active). With `Oc1ccc(Cl)cc1Cl` the AC50 was 9.75 µM (active). With `O=NN(c1ccccc1)c1ccccc1` the AC50 was 14 µM (active). With `O=C(O)C(F)(F)C(F)(F)C(F)(F)C(F)(F)C(F)(F)C(F)(F)C(F)(F)C(F)(F)F` the outcome was “inactive”. With `CC#Cc1cc(C)nc(Nc2ccccc2)n1` the outcome was “inactive”. With `CCC(C)(c1ccc(O)cc1)c1ccc(O)cc1` the AC50 was 8.33 µM (active). For `CC(C)C(=O)OCC(C)(C)C(OC(=O)C(C)C)C(C)C` (centres undefined), the outcome was “inactive”. With `CCCCCCCCCC[N+](C)(C)CCCCCCCCCC` the AC50 was 1.46 µM (active).
